PubChem BioAssay (EPA / NIEHS)
Active and inactive are the calls of the source. The calls were made as follows: active = hit-call score of the fitted dose curve at least 0.9, where 1 is the maximum; inactive = score below 0.9.

Assays:
Settings in all cases: mRNA level, 48 h; actives raise or lower the signal
[1] = read-out: NAD(P)H dehydrogenase [quinone] 1 (NQO1), NQO1 (gene 1728); experiment: LTEA_HepaRG_NQO1: Life Technologies and Expression Analysis (LTEA) Assay for NAD(P)H dehydrogenase [quinone] 1 (NQO1) using HepaRG (AID 2283526)
Procedure, shortened: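 qRT-PCR read-out (Fluidigm TaqMan), normalized to three housekeeping genes, after 48 h chemical exposure of HepaRG cells. Concentrations: eight points, top 100 uM, half-log steps, 0.5% DMSO vehicle. Gain or loss of signal fitted relative to DMSO.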

[2] = read-out: Nuclear factor erythroid 2-related factor 2 (Homo sapiens) (UniProt Q16236); experiment: LTEA_HepaRG_NFE2L2: Life Technologies and Expression Analysis (LTEA) Assay for Nuclear factor erythroid 2-related factor 2 (NFE2L2) Transcription Factor using HepaRG (AID 2283527)
Procedure, shortened: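 NFE2L2 transcript level was read by qRT-PCR (housekeeping ACTB/GAPDH/POLR2A normalisation) after 48 h chemical treatment of HepaRG in serum-free induction medium. Duplicate 8-point half-log curves, top 100 uM, 0.5% DMSO vehicle; up- or down-regulation fitted against vehicle.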

[3] = read-out: succinate dehydrogenase complex iron sulfur subunit B (SDHB), SDHB (gene 6390); experiment: LTEA_HepaRG_SDHB: Life Technologies and Expression Analysis (LTEA) Assay for succinate dehydrogenase complex iron sulfur subunit B (SDHB) using HepaRG (AID 2283528)
Procedure, shortened: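 HepaRG, 48 h exposure, 8-pt half-log series from 100 uM in 0.5% DMSO, duplicates. Readout: SDHB mRNA by Fluidigm qRT-PCR vs housekeeping genes; bidirectional fit relative to DMSO.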

[4] = read-out: solute carrier (SLCO1B1), SLCO1B1 (gene 10599); experiment: LTEA_HepaRG_SLCO1B1: Life Technologies and Expression Analysis (LTEA) Assay for solute carrier (SLCO1B1) using HepaRG (AID 2283530)
Procedure, shortened: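 Human HepaRG cultures treated for 48 h with an eight-concentration half-log series topping at 100 uM; SLCO1B1 measured by qRT-PCR and fitted bidirectionally relative to DMSO.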

[5] = read-out: sulfotransferase 2A1 (SULT2A1), SULT2A1 (gene 6822); experiment: LTEA_HepaRG_SULT2A1: Life Technologies and Expression Analysis (LTEA) Assay for sulfotransferase 2A1 (SULT2A1) using HepaRG (AID 2283531)
Procedure, shortened: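 Gene-expression endpoint in a human liver cell line: SULT2A1 mRNA change after 48 h chemical treatment, curves fitted in both directions relative to 0.5% DMSO vehicle. Concentrations spanned eight half-log steps from 100 uM.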

[6] = read-out: Transforming Growth Factor (TGFA), TGFA (gene 7039); experiment: LTEA_HepaRG_TGFA: Life Technologies and Expression Analysis (LTEA) Assay for Transforming Growth Factor (TGFA) using HepaRG (AID 2283532)
Procedure, shortened: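 TGFA transcript quantified by qRT-PCR (Fluidigm arrays) against three housekeeping genes, after 48 hours chemical treatment of HepaRG cells. Top concentration 100 uM with half-log dilutions, 8 points, duplicates, 0.5% DMSO.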

[7] = read-out: Transforming Growth Factor (TGFB1), TGFB1 (gene 7040); experiment: LTEA_HepaRG_TGFB1: Life Technologies and Expression Analysis (LTEA) Assay for Transforming Growth Factor (TGFB1) Transporter using HepaRG (AID 2283533)
Procedure, shortened: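 Eight-point concentration-response (max 100 uM, half-log) in HepaRG under serum-free induction conditions, 48 h. TGFB1 mRNA by qRT-PCR, housekeeping-normalized.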

[8] = read-out: TIMP1, TIMP1 (gene 7076); experiment: LTEA_HepaRG_TIMP1: Life Technologies and Expression Analysis (LTEA) Assay for TIMP1 using HepaRG (AID 2283534);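 also: TaqMan qRT-PCR signal normalized to ACTB GAPDH and POLR2A housekeeping genes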
Procedure, shortened: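 TIMP1 induction or repression in HepaRG cells after 48 h chemical exposure (eight concentrations, highest 100 uM), assessed by normalized qRT-PCR with bidirectional fitting to DMSO controls.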

[9] = read-out: Tumor necrosis factor receptor 1 (TNFRSF1A), TNFRSF1A (gene 7132); experiment: LTEA_HepaRG_TNFRSF1A: Life Technologies and Expression Analysis (LTEA) Assay for Tumor necrosis factor receptor 1 (TNFRSF1A) using HepaRG (AID 2283535)
Procedure, shortened: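 Assay uses 48 h chemical treatment of differentiated HepaRG monolayers, tested in duplicate at eight concentrations from 100 uM downward in 0.5% DMSO. mRNA is normalized to ACTB, GAPDH and POLR2A, with induction or suppression fitted relative to vehicle.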

[10] = read-out: Signal transducer and activator of transcription 3 (Homo sapiens) (UniProt P40763); experiment: LTEA_HepaRG_STAT3: Life Technologies and Expression Analysis (LTEA) Assay for Signal transducer and activator of transcription (STAT3) using HepaRG (AID 2283529)
Procedure, shortened: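 STAT3 transcript quantified by qRT-PCR against three housekeeping genes (ACTB, GAPDH, POLR2A), fitted both directions relative to DMSO. HepaRG cultures exposed 48 h to eight half-log concentrations, top 100 uM, 0.5% DMSO, serum-free induction medium.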

Measured: AC50

Signal transducer and activator of transcription 3 (Homo sapiens), sequence (P40763 whole entry, looked up): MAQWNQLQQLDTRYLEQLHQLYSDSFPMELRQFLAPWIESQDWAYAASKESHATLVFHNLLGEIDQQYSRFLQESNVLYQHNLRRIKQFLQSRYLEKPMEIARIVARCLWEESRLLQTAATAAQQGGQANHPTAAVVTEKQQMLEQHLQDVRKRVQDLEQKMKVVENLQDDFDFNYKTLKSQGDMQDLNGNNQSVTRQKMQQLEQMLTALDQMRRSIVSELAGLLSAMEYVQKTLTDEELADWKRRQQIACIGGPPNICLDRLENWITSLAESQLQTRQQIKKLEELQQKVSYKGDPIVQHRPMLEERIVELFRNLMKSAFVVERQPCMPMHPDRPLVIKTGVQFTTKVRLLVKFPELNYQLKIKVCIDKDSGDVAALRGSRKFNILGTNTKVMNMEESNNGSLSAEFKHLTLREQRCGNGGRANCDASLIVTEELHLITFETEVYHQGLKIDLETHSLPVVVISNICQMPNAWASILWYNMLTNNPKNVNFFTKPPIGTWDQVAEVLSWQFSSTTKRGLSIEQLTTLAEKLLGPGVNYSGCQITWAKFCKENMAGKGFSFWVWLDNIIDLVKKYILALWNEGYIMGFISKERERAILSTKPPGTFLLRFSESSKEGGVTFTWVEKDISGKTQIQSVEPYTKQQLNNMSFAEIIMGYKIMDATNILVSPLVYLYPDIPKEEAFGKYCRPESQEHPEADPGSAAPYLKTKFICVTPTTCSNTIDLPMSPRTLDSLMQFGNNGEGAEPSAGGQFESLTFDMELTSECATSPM
Nuclear factor erythroid 2-related factor 2 (Homo sapiens), sequence (Q16236 whole entry, looked up): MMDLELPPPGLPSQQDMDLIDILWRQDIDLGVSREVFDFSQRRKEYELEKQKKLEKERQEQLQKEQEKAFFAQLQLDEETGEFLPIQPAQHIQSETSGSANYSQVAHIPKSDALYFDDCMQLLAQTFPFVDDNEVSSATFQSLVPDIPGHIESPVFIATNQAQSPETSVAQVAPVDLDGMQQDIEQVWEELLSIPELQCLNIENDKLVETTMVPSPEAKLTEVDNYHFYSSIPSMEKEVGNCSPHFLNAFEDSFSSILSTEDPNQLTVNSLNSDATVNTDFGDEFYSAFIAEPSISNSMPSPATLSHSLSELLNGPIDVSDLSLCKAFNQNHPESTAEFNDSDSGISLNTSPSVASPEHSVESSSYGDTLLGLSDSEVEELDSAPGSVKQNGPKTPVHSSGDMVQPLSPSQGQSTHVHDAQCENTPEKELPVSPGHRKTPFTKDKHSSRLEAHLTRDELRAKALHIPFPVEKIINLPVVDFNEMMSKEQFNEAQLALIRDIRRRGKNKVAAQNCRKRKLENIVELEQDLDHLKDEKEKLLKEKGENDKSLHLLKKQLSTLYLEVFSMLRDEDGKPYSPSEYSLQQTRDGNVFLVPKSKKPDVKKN

COC(=O)c1ccc(I)cc1S(=O)(=O)NC(=O)Nc1nc(C)nc(OC)n1
not listed: [10]
inactive: all other assays above

COC(=O)c1ccccc1C(=O)O
inactive: all assays above

C#CCOC(=O)[C@@H](C)Oc1ccc(Oc2ncc(Cl)cc2F)cc1
inactive: all assays above

CCCCCCC(C)OC(=O)COc1nc(F)c(Cl)c(N)c1Cl (stereo not drawn)
inactive: all assays above

CCOC(=O)c1ccc(O)cc1
inactive: all assays above

CSC(=O)c1cccc2nnsc12
inactive: all assays above

CC1(C)C(C=C(Cl)Cl)C1C(=O)OCc1cccc(Oc2ccccc2)c1 (stereo not drawn)
inactive: all assays above

C=CCOC(Cn1ccnc1)c1ccc(Cl)cc1Cl (stereo not drawn)
active: [1] 50 µM | [2] 21.8 µM | [4] 35 µM | [5] 36.4 µM | [6] 50 µM | [9] 77.8 µM
inactive: [3] | [10] | [7] | [8]

OB(O)O
inactive: all assays above

CCCCOCCOCCOCc1cc2c(cc1CCC)OCO2
active: [2] 9.6 µM | [4] 8.47 µM | [5] 6.8 µM
inactive: all other assays above

CCN(Cc1c(F)cccc1Cl)c1c([N+](=O)[O-])cc(C(F)(F)F)cc1[N+](=O)[O-]
active: [2] 50 µM
inactive: all other assays above

C#C[C@]1(O)CC[C@H]2[C@@H]3CCC4=CC(=O)CC[C@@H]4[C@H]3CC[C@@]21CC
active: [4] 0.0325 µM
not listed: [8]
inactive: all other assays above

CCOC(=O)NCCOc1ccc(Oc2ccccc2)cc1
active: [4] 93.4 µM | [5] 82.7 µM | [6] 78.6 µM
inactive: all other assays above
